We go through 37 compounds from ChEMBL document CHEMBL3988442, “University of Dundee, Small-Polar-MMV Screening Library” (2021).

Assay [1] addresses T1, Aspartate--tRNA(Asp/Asn) ligase (Mycobacterium tuberculosis (strain ATCC 25618 / H37Rv)) (UniProt P9WFW3).
T1 sequence (whole entry): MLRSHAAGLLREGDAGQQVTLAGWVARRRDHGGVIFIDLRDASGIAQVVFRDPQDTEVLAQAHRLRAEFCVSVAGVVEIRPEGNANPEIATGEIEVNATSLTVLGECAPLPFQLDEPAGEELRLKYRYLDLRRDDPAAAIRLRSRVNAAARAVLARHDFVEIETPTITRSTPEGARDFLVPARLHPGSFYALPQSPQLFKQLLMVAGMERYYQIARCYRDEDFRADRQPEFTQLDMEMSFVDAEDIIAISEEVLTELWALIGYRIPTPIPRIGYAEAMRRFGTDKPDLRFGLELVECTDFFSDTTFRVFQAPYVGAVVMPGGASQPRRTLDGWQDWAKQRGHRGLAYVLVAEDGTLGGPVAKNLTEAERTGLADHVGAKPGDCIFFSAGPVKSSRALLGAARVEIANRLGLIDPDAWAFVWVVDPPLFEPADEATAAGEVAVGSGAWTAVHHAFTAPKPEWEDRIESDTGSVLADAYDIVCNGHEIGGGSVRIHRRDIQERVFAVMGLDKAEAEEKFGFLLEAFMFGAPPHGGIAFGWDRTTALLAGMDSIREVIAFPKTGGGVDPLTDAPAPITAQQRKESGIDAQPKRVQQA
The experiment in a line: Assay for Asp RNA synthetase-1 from Mycobacterium tuberculosis. The format is functional. Set-up: scale not given: direction of the effect not stated beside the values. The note with it: 30 µM.

The target in assay [2] is Shiga toxin 2 (Escherichia coli O157:H7) (UniProt P09385+P09386). As to the kind of experiment: E. coli 0.157:H7 Shiga Toxin SOP - stx2 screening assay. The format is functional. Set-up: scale not given: direction of the effect not stated beside the values. The following applies: 30 µM.

For `Cc1ccccc1N1CC2(CCN(S(=O)(=O)c3cccs3)C2)CC1=O` (centres undefined), the figures for the Percent Effect in assay [1] and in assay [2] were 0.41% and -0.82%, respectively.

In the case of `CO[C@@H]1CCN(Cc2cnn(C)c2)[C@@H]2CN(Cc3ccco3)C[C@@H]21`, the Percent Effect was -4.07% in assay [1] and -22% in assay [2].

Consider `COc1ccc(C(=O)NCCCn2ccnc2)c(OC)n1`, for which the Percent Effect in assay [1] is -1.77%; in assay [2], -22.8%.

Regarding `CC(=O)N1CCCN(C(=O)c2oc(Br)cc2C)CC1`, the Percent Effect in assay [1] is -0.167%; in assay [2], -13.6%.

For `CS(=O)(=O)NC[C@]12COC[C@H]1CN(C(=O)c1ccoc1)C2`, the Percent Effect in assay [1] is 0.452%; in assay [2] it was -5.39%.

With `CCS(=O)(=O)CCN1CCCC1c1noc(C2CC2)n1` (centres undefined), the figures for the Percent Effect in assay [1] and in assay [2] were -2.94% and -0.711%, respectively.

For the compound `O=C(NCCCN1CCCC1)c1n[nH]c(=O)c2ccccc12`, the Percent Effect in assay [1] was -3.43%; in assay [2] it was -6.83%.

With `O=C1NC(c2ccccc2)=N[C@@]12CC[C@@H]1CN(Cc3ccco3)C[C@@H]12`, the values for the Percent Effect in assay [1] and in assay [2] were 3.61% and -16.5%, respectively.

Regarding `CCN1CC2(CC1=O)CN(C(=O)c1ccco1)CCN(C(=O)N(C)C)C2` (centres undefined), the Percent Effect in assay [1] is 0.684%; in assay [2], -12.4%.

On to `CCN(CC)CCNC(=O)c1cnc(C(C)(C)C)s1`, for which the Percent Effect is -0.45% in assay [1] and 17.4% in assay [2].

With `Cc1ccc(C2CCCCCN2Cc2cn(C)nc2C)cc1` (centres undefined), the results for the Percent Effect in assay [1] and in assay [2] were -5.2% and -29%, respectively.

As for `Cc1nc(CNC(=O)NCC(O)c2cccc(Cl)c2)cs1` (centres undefined), the Percent Effect is 1.01% in assay [1] and -16.9% in assay [2].

`O=C(CCCNC(=O)C1CC1)Nc1cnn(-c2ccccc2Cl)c1`: the Percent Effect in assay [1] is -4.78%; in assay [2], -29.3%.

Regarding `Cn1nc2c(cc1=O)CN(CCc1nc3ccccc3c(=O)[nH]1)CC2`, the Percent Effect in assay [1] amounted to 7.01%; in assay [2] it was 2.17%.

For `Cc1cc(O)c(OCC(=O)/N=c2\[nH]cc(C)s2)cn1`, the Percent Effect in assay [1] is -2.4%; in assay [2], -6.58%.

In the case of `COc1ccc(NC(=O)N2CCN(c3ncccn3)CC2)cn1`, the Percent Effect in assay [1] is -4.63%; in assay [2] it was -16.1%.

On to `COCCNC(=O)c1cc2c(s1)CCN2C(=O)c1ccccc1`, for which the Percent Effect is 0.0582% in assay [1] and -56.3% in assay [2].

As for `O=C(Cc1ccc2c(c1)OCCO2)N1CCCC(n2ccnc2)C1` (centres undefined), the results for the Percent Effect in assay [1] and in assay [2] were -4.41% and -18.9%, respectively.

`CN1CCCn2c(nc(CNC(=O)c3ccsc3)cc2=O)C1`: the results for the Percent Effect in assay [1] and in assay [2] were 4.62% and -9.45%, respectively.

Regarding `Cc1ccc(C(=O)N2CCCC3(CCCC(=O)N3C)C2)cc1F` (centres undefined), the values for the Percent Effect in assay [1] and in assay [2] were 3.71% and -5.85%, respectively.

On to `O=C(NCc1cc[nH]n1)NCC(c1ccc(F)cc1)N1CCOCC1` (centres undefined), for which the Percent Effect in assay [1] was -0.433%; in assay [2], -14.2%.

As to `Cc1nc(CN2CCC(N(C)Cc3noc(C(C)C)n3)C2)cs1` (centres undefined), the Percent Effect in assay [1] was 8.39%; in assay [2], -23.4%.

Take `O=C(NC(Cc1ccsc1)c1nccs1)C1CCOCC1` (centres undefined): the values for the Percent Effect in assay [1] and in assay [2] were 1.44% and 15.3%, respectively.

`COc1cc(CNC(=O)CNc2cc(Cl)ccc2OC)ccn1`: the Percent Effect in assay [1] came out at 3.88%; in assay [2] it was 20.6%.

Turning to `O=C(NCc1nnc2ccccn12)N1CCc2sccc2C1`, the Percent Effect in assay [1] is -2.69%; in assay [2], 1.75%.

As to `CCc1ccc(S(=O)(=O)Nc2cn(C)cc(Br)c2=O)cc1`, the Percent Effect is -3.18% in assay [1] and -8.3% in assay [2].

In the case of `CN(CCO)C[C@@H]1CN(C(=O)c2c(F)cccc2Cl)C[C@@H]1CO`, the Percent Effect in assay [1] was 2.26%; in assay [2], -49%.

Turning to `CCc1nc(C2CCCN2CC(=O)Nc2c(C)nn(C)c2C)no1` (centres undefined), the figures for the Percent Effect in assay [1] and in assay [2] were 3.31% and -7.62%, respectively.

Consider `Cn1nc2c(cc1=O)CN(Cc1nnc(C3CC3)o1)CC2`, for which the Percent Effect is 47.1% in assay [1] and -53.6% in assay [2].

As to `CC(C)(C)c1ncc(C(=O)NCCNC(=O)c2ccccc2)s1`, the Percent Effect in assay [1] was determined as 1.94%; in assay [2] it was 36.9%.

Take `Cc1ccccc1CC1(CO)CCCN(c2ncccc2C#N)C1` (centres undefined): the Percent Effect in assay [1] is 3.07%; in assay [2] it was -4.79%.

Consider `Cn1cccc1-c1cc(C(=O)N2CCCC2c2cccnc2)[nH]n1` (centres undefined), for which the values for the Percent Effect in assay [1] and in assay [2] were 2.57% and 4.82%, respectively.

Take `Cc1cnc(N2CCCC3(CCN(Cc4csc(C)n4)C3=O)C2)nc1` (centres undefined): the Percent Effect in assay [1] was 6.32%; in assay [2], -0.084%.

Take `COc1ccc(C(CO)NC(=O)Nc2cccc(C#N)c2)cc1` (centres undefined): the Percent Effect in assay [1] was 3.45%; in assay [2], -32.6%.

Regarding `COc1cc(OC)c(C2Nc3cc(Cl)ccc3C3=NCCN32)cc1OC` (centres undefined), the values for the Percent Effect in assay [1] and in assay [2] were -6.02% and -48.2%, respectively.

As to `Cn1ccc(C(=O)NCc2cccc(NC(=O)C3CCC3)c2)cc1=O`, the Percent Effect in assay [1] is -0.879%; in assay [2] it was -48%.

On to `CC(C)c1nc2n(n1)CC(NCc1nnnn1C1CC1)CC2` (centres undefined), for which the Percent Effect came out at 1.55% in assay [1] and 8.39% in assay [2].
